Rows were chosen to be rich in hits. Some 1.9% of all compounds tested hit in one or more screens of this group.
PTHR1 agonist – qHTS for PTHR1 Agonists: Primary Screen | HEK293 GP2 PTHR1 cells, GloSensor cAMP luminescence, 1 h | hit rate 0.075% among 410,000 | Potency, µM (series often up to 115 µM), usual class: activators | AID 743266, 2014 | Parathyroid hormone/parathyroid hormone-related peptide receptor (Homo sapiens), Q03431; note: nearly all actives have a fitted effect of over 55% in size
Target sequence (Q03431 whole entry, looked up): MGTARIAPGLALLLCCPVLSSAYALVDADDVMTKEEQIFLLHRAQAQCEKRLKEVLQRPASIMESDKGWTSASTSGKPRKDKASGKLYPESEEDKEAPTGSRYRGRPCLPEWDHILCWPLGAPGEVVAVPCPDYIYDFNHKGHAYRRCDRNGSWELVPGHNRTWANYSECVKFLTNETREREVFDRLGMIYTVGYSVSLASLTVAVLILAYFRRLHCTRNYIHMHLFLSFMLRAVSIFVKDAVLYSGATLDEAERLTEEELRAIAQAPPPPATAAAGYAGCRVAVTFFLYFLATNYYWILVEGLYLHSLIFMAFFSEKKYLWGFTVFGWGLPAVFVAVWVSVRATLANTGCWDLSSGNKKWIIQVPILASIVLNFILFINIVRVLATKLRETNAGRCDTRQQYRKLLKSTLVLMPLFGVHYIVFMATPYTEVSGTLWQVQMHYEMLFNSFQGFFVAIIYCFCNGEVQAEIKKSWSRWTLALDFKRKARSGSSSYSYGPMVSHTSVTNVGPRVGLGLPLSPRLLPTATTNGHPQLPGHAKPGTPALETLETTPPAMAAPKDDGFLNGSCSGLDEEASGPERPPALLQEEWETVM
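HEK-293-derived GP2 cells expressing PTHR1 and a GloSensor cAMP reporter, 3,000/well, plated overnight, given luciferin plus IBMX (each 0.5 mM as added) for 1 h at 37 °C, then compound for 1 h at 37 °C. Luminescence was read after 15 min at room temperature.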
TDP-43 yeast inh – qHTS of TDP-43 Inhibitors; TDP-43 expressing yeast growth rescue, BacTiter-Glo, 24 h; Potency, µM (doses to about 46.1 µM), actives largely listed as activators; hit rate 1.8% among 410,000; note: nearly all actives have a fitted effect of over 50% in size
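Galactose-induced TDP-43 yeast, OD600=0.02, compound pinned; 24 hr, 30 deg C; BacTiter-Glo luminescence for growth. Inhibitors of TDP-43 toxicity read as activators.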
LDHA inh – qHTS assay for inhibitors of human lactate dehydrogenase. AID 1347041, 2019. L-lactate dehydrogenase A chain (Homo sapiens), P00338. hit rate 0.15% among 480,000. purified LDHA, NADH/diaphorase-resazurin fluorescence; active compounds read low. activity change, % (values are at about 110 or 230 µM); in the data active = activity change below about -30%; inconclusive = mostly about -25% to -30%
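Human LDH5 at 2 nM final in Tris HCl pH 7.4 with 0.06 mM NADH and 0.2 mM pyruvate, reacted 5 minutes at room temperature. Remaining NADH coupled via diaphorase/resazurin; resorufin fluorescence read at 0 and 20 minutes, normalized to enzyme-free and DMSO wells.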
Abeta rescue – qHTS for compounds that reverse cellular toxicity of Amyloid beta (A-beta) peptide in yeast: Primary Screen | Potency, µM (series often up to 46.1 µM), usual class: activators | hit rate 0.063% among 410,000 | yeast expressing A-beta42, growth rescue, OD600, 48 h; response scale: 0% DMSO, 100% iron-clioquinol control | AID 1347071, 2019; note: nearly all actives have a fitted effect of over 55% in size
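Yeast A-beta toxicity model in growth medium with pinned compounds, 48 h at 30 C; growth read as absorbance at 600 nm. Normalized to FeCl3/clioquinol equimolar mix (positive) and DMSO (negative).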
FUS suppressor – qHTS for Suppressors of FUS Proteinopathy: Primary screen using FUS-linked yeast assay; hit rate 0.24% among 390,000; AID 1347120, 2019; S. cerevisiae FUS-expressing, growth rescue, OD600, 24 h; Potency, µM (titrated, usually from 76.6 µM), most hits filed as activators; note: nearly all actives have a fitted effect of over 55% in size
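S. cerevisiae expressing FUS from galactose induction served as the toxicity model. Growth after 24hr at 30C, read as absorbance at 600 nm, indicates suppression of toxicity; compounds dosed at several concentrations.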
aSyn rescue – qHTS of alpha-syn Inhibitors; Yeast expressing alpha-synuclein, growth rescue, BacTiter-Glo, 24 h; Potency, µM (titrated, usually from 46.1 µM), hits mostly activators; hit rate 0.14% among 370,000; AID 652106, 2013; note: nearly all actives have a fitted effect of over 65% in size
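Rescue of yeast growth: cells expressing toxic alpha-synuclein, induced in galactose at OD600 0.02, incubated with compound 24 h at 30 C. ATP luminescence quantified growth; inhibitors of toxicity appear as activators.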
Of the large screens only hits and unclear results are named; the others gave an inactive call. Unless noted, calls come from the whole dose curve; as a rule, active = well fitted curve in the direction sought with a large enough effect; inconclusive = small, poorly fitted or top-dose-only effect, or another doubt; inactive = no such curve, though single readings can be large; an effect the other way counts as inactive or inconclusive.

Cn1nnc2c(NCc3ccc(Cl)cc3)ncnc21	TDP-43 yeast inh 11µM (no result: aSyn rescue)
COc1cc(C(=O)Nc2ccccc2NS(C)(=O)=O)cc(OC)c1OC	none (no result: PTHR1 agonist, TDP-43 yeast inh, Abeta rescue, FUS suppressor, aSyn rescue)
Cc1cnc(CNc2nc3cc(-c4ccccc4C)sc3c(=O)n2C)cn1	TDP-43 yeast inh 35µM
c1ccc(-c2nnc(N3CCCC3)nc2-c2ccccc2)cc1	PTHR1 agonist inconclusive, TDP-43 yeast inh 18µM
COc1ccccc1-c1nnc(SC/C(O)=C(\C#N)c2nc3ccccc3[nH]2)n1C1CCCCC1	FUS suppressor 28.2µM
COc1ccc([C@@H]2CC=C(C(=O)O)[C@H](c3ccc(Cl)cc3)N2S(=O)(=O)c2ccccc2C)cc1	TDP-43 yeast inh 18µM, FUS suppressor inconclusive
Fc1ccc(COc2ccc(C(=S)N3CCCC3)cc2)cc1	TDP-43 yeast inh 13µM, Abeta rescue inconclusive
O=C(CSc1ccc(Cl)cc1)N1N=CCC1c1ccccc1 (stereo not given)	TDP-43 yeast inh 12.6µM
COc1cccc(CNC(=O)C(Cc2ccccc2)n2cccc2)c1 (stereo not given)	none
CC1CCC(NC(=O)/C=C/c2cccc(C#N)c2)CC1 (stereo not given)	none (no result: PTHR1 agonist, TDP-43 yeast inh, Abeta rescue, FUS suppressor, aSyn rescue)
COC(=O)c1ccc(CNC(=O)C2CC2)cc1	none (no result: PTHR1 agonist, TDP-43 yeast inh, Abeta rescue, FUS suppressor, aSyn rescue)
O=C1CC(c2ccco2)Sc2ccccc2N1 (stereo not given)	none
Cc1oc(-c2nc(C#N)c(NCc3ccccc3Cl)o2)cc1S(=O)(=O)N(C)C	none (no result: PTHR1 agonist, TDP-43 yeast inh, Abeta rescue, FUS suppressor, aSyn rescue)
CCCOc1ccccc1N/C(=N/c1nc(C)cc(C)n1)NC(=O)COc1ccc(OC)cc1	TDP-43 yeast inh 2.24µM, FUS suppressor inconclusive
COc1ccc(-c2noc(C3CC(=O)N(c4ccc(C)c(F)c4)C3)n2)c(OC)c1 (stereo not given)	TDP-43 yeast inh 13µM, FUS suppressor inconclusive (no result: aSyn rescue)
CCCN(C)c1ccc(/C=N/NC(=S)Nc2cccc(SC)c2)cc1	none (no result: PTHR1 agonist, TDP-43 yeast inh, Abeta rescue, FUS suppressor, aSyn rescue)
COc1ccc(S(=O)(=O)Oc2ccc3ccccc3c2)cc1	TDP-43 yeast inh inconclusive (no result: FUS suppressor)
Oc1cccc(-c2csc(C(O)(c3ccccc3)C(F)(F)F)n2)c1 (stereo not given)	TDP-43 yeast inh 22µM, aSyn rescue inconclusive
Cc1ccc(-n2ncc(C(=O)Nc3ccc4c(c3)OCCO4)c2C2CCN(C(=O)OC(C)(C)C)CC2)cc1	none (no result: aSyn rescue)
C=C(C)Cn1c(N2CCN(CC(=O)OC)CC2)nc2c1c(=O)[nH]c(=O)n2C	none (no result: PTHR1 agonist, TDP-43 yeast inh, Abeta rescue, FUS suppressor, aSyn rescue)
CCOC(=O)/C(C#N)=C/c1c(OCC)n(CC)c2ccccc12	TDP-43 yeast inh 13µM (no result: FUS suppressor)
CCSc1nnc2n(CC)c(=O)c3c(n12)-c1ccccc1CC31CCCCC1	none (no result: PTHR1 agonist, TDP-43 yeast inh, Abeta rescue, FUS suppressor, aSyn rescue)
O=c1c2c3c(sc2nc2n1CCCS2)CCCC3	TDP-43 yeast inh 17.8µM
COc1ccc(/C=C/C(=O)Nc2ccc(OC)nc2)cc1	none
O=C(O)CNS(=O)(=O)c1ccc(OC(F)(F)F)cc1	none (no result: PTHR1 agonist, TDP-43 yeast inh, Abeta rescue, FUS suppressor, aSyn rescue)
CCN(C(=O)COC(=O)c1ccco1)c1cccc2ccccc12	TDP-43 yeast inh inconclusive, aSyn rescue inconclusive
Cc1ccc(-c2csc(NC(=O)c3c(C)noc3C)n2)cc1C	TDP-43 yeast inh inconclusive, Abeta rescue inconclusive
COc1ccc([C@@H]2CC=C(C(=O)O)[C@H](c3ccc(Br)cc3)N2S(=O)(=O)c2ccccc2C)cc1	TDP-43 yeast inh 35µM, FUS suppressor inconclusive
O=C(NCc1ccccc1)c1cc(C2CCCN(C(=O)CCc3ccccc3)C2)on1 (stereo not given)	none

Assay outcomes: PubChem BioAssay, National Center for Advancing Translational Sciences (NCATS)
